# According to PubChem BioAssay (NCATS):
# The source made the active and inactive calls. Calls follow the shape of the dose curve; as a rule, active = well fitted inhibition curve with a large enough effect; inconclusive = small, poorly fitted or top-dose-only effect; inactive = flat fitted curve, though single readings scatter.
# Tested on: Nanoluciferase (engineered Oplophorus gracilirostris luciferase)
# Assay: Primary Nanoluciferase (NLuc) qHTS assay for identification of artifact compounds. (AID 1845222)
# Details: NLuc-conditioned medium, Nano-Glo luminescence, 5 min; series mostly up to 54.1 µM
# Excerpt: PI: Alexander Tropsha Ph.D.
# UNC Eshelman School of Pharmacy
# University of North Carolina, Chapel Hill, North Carolina
# Hits from high-throughput screening (HTS) of chemical libraries are often false positives due to their interference with the assay detection technology. In response to this problem, we generated the largest publicly available library of chemical liabilities and developed a free webtool to predict HTS artifacts, both of which are described herein. More specifically, we generated, curated, and integrated HTS datasets for thiol reactivity, redox activity, and luciferase (firefly and nano) activity. Using these curated datasets, we developed and validated several Quantitative Structure-Interference Relationship (QSIR) models to predict nuisance behavior. […] These models were employed for virtual profiling of the National Center for Advancing Translational Science's (NCATS) in-house library, and 256 compounds for each assay were selected for the experimental validation of nuisance behavior. The BA for these external predictions ranged from 58 to 78% for compounds within the applicability domains of the models. […] The models developed in this study, along with aggregation models previously developed by our group (SCAM Detective) were implemented in "Liability Predictor," an online tool which may be used as part of chemical library design or for triaging HTS hits. Both the models and the curated datasets are publicly available at https://liability.mml.unc.edu/.
# SEQUENCE No. (e.g., 1, 2, 3, etc.); […] (e.g., Cells, Incubation, Reagent, etc.); VALUE; DESCRIPTION.
# 1; Reagent; 2 uL; Nanoluciferase media.
# 2; Compounds and control; 16 nL; Kalypsis pin tool (Wako USA) equipped with a 1536-well pin head.
# 4; Reagent; 2 uL; Luciferase enzyme.
# 6; Detection; Luminescence, ViewLux microplate reader.
# NOTES (numbers refer to Sequence numbers above)
# 1. Medium was collected from the culture flasks of NLuc-expressing S16 cells (80% confluent) prior to cell plating, filtered through a 0.22um filter, and frozen at -20C prior to use. Media was diluted (1:55) and 2 uL was dispensed into all wells of a 1536-well assay plate (solid-bottom white plate; Greiner Bio One, Monroe, NC).
# 2. A Wako Pin-tool (Wako Automation, Richmond, VA) was used to transfer 16 nL of compounds (consisting of 7-plates in qHTS format, final concentration range 18.3 nM to 114 uM) or control Cilnidipine (final concentration range 623 nM to 80 uM).
# 3. 15 min. incubation at room temperature protected from light.
# 4. 2 uL of NLuc substrate (1:100 in Nano-Glo luciferase buffer; Nano-Glo luminescence assay, Promega, Madison, WI) was dispensed for a final assay volume of 4 uL.
# 5. Plates were centrifuged (121xg, 15 seconds) and incubated for 5 minutes.
# 6. Samples were read for luminescence on a ViewLux CCD imager (PerkinElmer). Data were normalized to no-enzyme (0% activity) and no-inhibitor (DMSO; 100%) controls and the resulting percent inhibition data were fitted to a 4-parameter Hill equation using NCATS in-house software.
row,Structure (SMILES),outcome
1,O=C(N[C@H]1CN2CCC1CC2)c1ccc(Cl)cc1,inactive
2,CC1(N2CCC(n3c([C@@H]4CCCNC4)nc4ccccc43)CC2)CCCCCCC1,inactive
3,O=C(N[C@@H](COc1ccc2[nH]c(=O)[nH]c2c1)c1ccccc1)c1cccn(Cc2ccc(F)c(F)c2)c1=O,inactive
4,CCOC(=O)Nc1ccc(NCc2ccc(F)cc2)cc1N,inactive
5,O=c1[nH]c2ccc(Cl)cc2c(N[C@@H]2CN3CCC2CC3)c1-c1nc2ccccc2[nH]1,inactive
6,O=C(O)CNC(=O)c1c(O)c2ccccc2n(Cc2ccccc2)c1=O,inactive
7,CC(=O)NCCc1c[nH]c2ccccc12,inactive
8,S=C(NC1CCCCC1)N1CCC(c2cnc[nH]2)CC1,inactive
9,CCNC(=O)CC1N=C(c2ccc(Cl)cc2)c2cc(OC)ccc2-n2c(C)nnc21 (centres undefined),inactive
10,Cc1ccccc1-n1c(Cn2ncc3c(N)ncnc32)nc2cccc(C)c2c1=O,inactive
11,Cc1c(C(=O)Nc2cccc(C(F)(F)F)c2)cc(-c2ccccc2)n1CCCN1CCOCC1,inactive
12,CC(=O)Nc1ccc(OC[C@](C)(O)C(=O)Nc2ccc([N+](=O)[O-])c(C(F)(F)F)c2)cc1,inactive
13,CC(C)[C@]12O[C@H]1[C@@H]1O[C@]13[C@]1(O[C@H]1C[C@H]1C4=C(CC[C@@]13C)C(=O)OC4)[C@@H]2O,inactive
14,O=C(NCC1CCOCC1)c1cnc(Nc2ccc(Cl)cc2Cl)nc1C(F)(F)F,inactive
15,CC(C)(C)NC[C@H](O)c1ccc(O)cc1Cl,inactive
16,Cc1ccccc1-n1c(Cn2cnc3c(N)ncnc32)nc2cccc(C)c2c1=O,inactive
17,CC(=O)N(C)c1cccc(-c2ccnc3c(C(=O)c4cccs4)cnn23)c1,inactive
18,COC1=C[C@@H]2[C@@H]3Cc4ccc(OC)c(O)c4[C@]2(CCN3C)CC1=O,inactive
19,COc1ccc(N(C(=O)Oc2c(C)cccc2C)c2ccnc(Nc3ccc(N4CCN(C)CC4)cc3)n2)c(OC)c1,inactive
20,O=C(Oc1ccc([N+](=O)[O-])cc1)N1CCC(C(O)(c2ccc3c(c2)OCO3)c2ccc3c(c2)OCO3)CC1,inactive
21,C/C=C(/C)C(=O)O[C@H]1C(C)=C2[C@H]([C@@H]1OC(=O)CCCCCCC)[C@@](C)(OC(C)=O)C[C@H](OC(=O)CCC)[C@@]1(O)[C@H]2OC(=O)[C@@]1(C)O,inactive
22,CCN1CCN(C(=O)Cc2ccc(Nc3ncc(F)c(Nc4ccc(C(=O)Nc5ccccc5Cl)cc4)n3)cc2)CC1,inactive
23,O=C(Oc1ccc([N+](=O)[O-])cc1)N1CCN(Cc2cccc(Oc3ccccc3)c2)CC1,inactive
24,CCN(CC)C(=O)c1ccc(C2=CC3(CCNCC3)Oc3cccc(O)c32)cc1,inactive
25,CC(N[C@H]1C[C@H]1c1ccccc1)c1ccc2c(c1)OCCO2 (some centres undefined),inactive
26,CCc1c(C(=O)C(N)=O)c2c(OCC(=O)O)cccc2n1Cc1ccccc1,inactive
27,O=C1C=CC[C@@H]2[C@H]3CCCN4CCC[C@@H](CN12)[C@@H]34,inactive
28,CC(C)N(CCNC(=O)CN1CCCC1=O)C(C)C,inactive
29,Cc1[nH]nc2ccc(-c3cncc(OC[C@@H](N)Cc4c[nH]c5ccccc45)c3)cc12,inactive
